Bioassay records from PubChem.
Hits are enriched below; roughly 2.1% of the tested compounds scored in any of these assays.
TDP43 rescue: TDP-43 toxicity inhibition in yeast; 410,000 compounds, 1.8% hits; Potency, µM (titrated, usually from 46.1 µM), without a hit: at the top dose growth rescue (activation), most hits filed as activators; TDP-43 expressing yeast growth rescue, BacTiter-Glo, 24 h; note: % of control where 0% means no effect; nearly all actives have a fitted effect of over 50% in size
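In this qHTS, compounds that restore growth of yeast expressing TDP-43 appear as activators. Cells (OD600=0.02, galactose medium, raffinose-pregrown) are incubated with compound 24 hr at 30 deg C and growth is quantified by BacTiter-Glo.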
PTAP TSG101 blk: blocks PTAP/TSG101 interaction to inhibit HIV-1 budding; 340,000 tested, under 10 active; AID 493005; Fluorescence polarization, FITC-PTAP peptide / Tsg101 binding; Q99816; Potency, µM (top dose mostly 115 µM), without a hit: top-dose activity change, negative = inhibition, hits mostly inhibitors; active = well fitted inhibition curve with a large enough effect in the main read-out, with a control signal flat, not every such curve was filed as active; inconclusive = small, poorly fitted or top-dose-only effect, or effect the other way, or a change in a side signal; inactive = no such curve, though single readings can be large or run the other way; note: % of control where 0% means no effect
Target sequence (Q99816 whole entry, looked up): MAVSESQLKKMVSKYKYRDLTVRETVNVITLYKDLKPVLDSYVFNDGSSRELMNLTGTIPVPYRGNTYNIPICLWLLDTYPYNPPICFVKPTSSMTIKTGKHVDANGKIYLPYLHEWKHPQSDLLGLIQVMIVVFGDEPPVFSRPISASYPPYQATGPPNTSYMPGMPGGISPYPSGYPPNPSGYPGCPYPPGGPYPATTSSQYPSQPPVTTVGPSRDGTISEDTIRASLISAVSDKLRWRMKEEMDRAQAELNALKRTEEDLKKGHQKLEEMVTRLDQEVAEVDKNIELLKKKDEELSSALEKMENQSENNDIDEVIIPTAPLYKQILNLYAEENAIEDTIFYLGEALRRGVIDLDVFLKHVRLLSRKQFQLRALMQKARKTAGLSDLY
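Fluorescence polarization binding of Tsg101 binding domain (10 uM final) to FITC-labeled PTAP peptide (50 nM final) in HEPES pH 7.5 buffer with NaCl, Tween 20, EDTA, TCEP. Compounds added before peptide; binding 20 min at RT.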
FUS yeast rescue: suppressors of FUS proteinopathy in yeast; S. cerevisiae FUS-expressing, growth rescue, OD600, 24 h; Potency, µM (series often up to 76.6 µM), most hits filed as activators; 390,000 compounds, 0.24% hits; AID 1347120;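 note: plate controls were DMSO vehicle for no effect and reference control for full effect; nearly all actives have a fitted effect of over 55% in size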
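Steps: raffinose overnight preculture; dilution to OD 0.005 in 2% galactose minimal medium; compound addition (concentration series); 24hr at 30C, 99% humidity; absorbance read at 600 nm.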
aSyn yeast inh: alpha-synuclein toxicity inhibition in yeast; Yeast expressing alpha-synuclein, growth rescue, BacTiter-Glo, 24 h; Potency, µM (doses to about 46.1 µM), without a hit: top-dose growth rescue (activation), usual class: activators; 370,000 compounds, 0.14% hits; note: % of control where 0% means no effect; nearly all actives have a fitted effect of over 65% in size
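Screening used galactose-induced yeast with toxic alpha-synuclein levels, exposed to compound for 24 hr at 30 deg C. Cell growth, read with BacTiter-Glo luminescence, gave the measured signal.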
Abeta rescue: compounds reversing amyloid beta toxicity in yeast | yeast expressing A-beta42, growth rescue, OD600, 48 h; response scale: 0% DMSO, 100% iron-clioquinol control | Potency, µM (series often up to 46.1 µM), most hits filed as activators | 410,000 compounds, 0.063% hits | AID 1347071; note: nearly all actives have a fitted effect of over 55% in size
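Growth rescue measured by 600 nm absorbance after 48 h yeast culture at 30 C with compound. Values normalized between DMSO and an equimolar ferric chloride plus clioquinol control.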
An asterisk follows results filed as active; i = inactive; u = inconclusive; x = not tested or not shown; [ ] = remark or other dose. Unless noted, calls come from the whole dose curve; as a rule, active = well fitted curve in the direction sought with a large enough effect; inconclusive = small, poorly fitted or top-dose-only effect, or another doubt; inactive = no such curve, though single readings can be large; an effect the other way counts as inactive or inconclusive. Potency is the fitted concentration of half-maximal effect.

SMILES	TDP43 rescue	PTAP TSG101 blk	FUS yeast rescue	aSyn yeast inh	Abeta rescue
Cc1cc(NC(=O)COC(=O)c2ccccc2OCCOc2ccccc2)ccc1Br	x	x	x	-2%	x
Cc1ccc(C2C(C(=O)c3cc4ccccc4o3)=C(O)C(=O)N2CCN2CCOCC2)cc1 (configuration not stated)	5%	-4%	i	4%	x
CS(=O)(=O)c1ccc(Cl)c(NC(=O)c2ccc(-n3cncn3)c([N+](=O)[O-])c2)c1	1%	x	i	-1%	i
Cc1cc(Nc2cccc(C(F)(F)F)c2)nc2ccc(NC(=O)c3cccc(Cl)c3)cc12	18µM*	x	u	x	u
O=C(NCc1ccc(F)cc1)c1ccc(CSCc2cccc(Cl)c2)o1	22µM*	x	u	x	i
O=C(Nc1cccc(C(F)(F)F)c1)Nc1ccc2nc([C@@H]3O[C@H](CO)[C@@H](O)[C@H](O)[C@H]3O)[nH]c2c1	0%	x	i	2%	i
COc1cccc(CNC(=O)CCc2c(C)nc3c4c(C)cc(C)nc4nn3c2C)c1	-7%	x	i	x	i
CCn1c(C)cc(C(=O)CSc2nnc(C3CC3)n2C2CC2)c1C	17%	x	i	1%	i
O=C(Nc1ccc(F)c(F)c1)c1ccccc1-c1ccccc1	u	-5%	x	1%	7.1µM*
CCN(CC)c1ccc(/C=C2\C=Cc3ccccc32)cc1	x	x	x	2%	x
CC(C)CN(C)c1ccc(/C=C2\C=Cc3ccccc32)cc1	x	x	x	19%	x
O=C(C(=O)N1CCN(c2ccccc2Cl)CC1)c1c[nH]c2ccccc12	22µM*	16%	i	18µM*	x
O=C(CSc1nccn1-c1ccc(Cl)cc1)Nc1ccc(Cl)c(Cl)c1	0%	x	i	x	i
COc1cccc(N2CCN(S(=O)(=O)c3ccc(-c4ccno4)cc3OC)CC2)c1	13µM*	x	i	x	i
O=C(c1ccc(N2CCCC2=O)cc1)N1CCN(c2ccccc2Cl)CC1	16µM*	-2%	i	5%[1.84 µM]	i
O=C(NC(=S)NCc1ccccc1)c1ccccc1	-19%[0.397 µM]	-1%	i	-1%	11µM*
Cc1ccc(NC(=O)Cn2nc(C)c3nn(-c4ccc(Cl)cc4)c(C)c3c2=O)cc1C	3%	x	i	x	i
Clc1cccc(NCc2nnc(SCc3ccccc3)o2)c1	0%	-3%	i	5%	i
c1ccc2c(c1)CCN(c1nc3ccccc3n3cnnc13)C2	35µM*	-9%	i	-6%	i
Cc1ccc(Nc2nc(N)c([N+](=O)[O-])c(N3CCC(C)CC3)n2)cc1C	u	-1%	x	14%	i
Cc1cc(OCC(=O)N(C)Cc2ccccc2)ccc1Cl	11µM*	-2%	i	4%	i
O=C(Nc1ccccc1)c1cc(C2CCCN(C(=O)C/C=C/c3ccccc3)C2)on1 (configuration not stated)	22µM*	x	u	-4%	i
O=C1C=C(c2ccc(-c3ccccc3)cc2)C[C@@H](c2ccc(F)cc2)C1	0%	-3%	i	1%	i
N#Cc1cc(N)ccc1Sc1ccccc1	11µM*	-6%	i	13%	i
CCOC(=O)c1c(SCCN2CCCCC2)n(-c2ccccc2)c(=S)n(-c2ccccc2)c1=O	8%	-4%	x	6%	i
SMILES	TDP43 rescue	PTAP TSG101 blk	FUS yeast rescue	aSyn yeast inh	Abeta rescue
COc1ccc2[nH]c(C(=O)N3CCN(c4ccccc4F)CC3)c(C)c2c1	16µM*	-2%	i	1%	i
COc1ccc(NC(=O)C2(C)Cc3c(-c4ccc(N(C)C)cc4)ccnc3O2)cn1 (configuration not stated)	2%	x	u	4%	i
COc1cc(C(=O)Nc2ccc(Cl)c(C(F)(F)F)c2)cc(OC)c1OC	18µM*	2%	i	u	i
Cc1ccc(CNC(=O)c2ccc(-c3nc(CS(=O)c4ccccc4)c(C)o3)cc2)cc1 (configuration not stated)	-12%	x	i	x	i
Cc1cc2ncn(/N=C/c3ccc([N+](=O)[O-])o3)c2cc1C	8.9µM*	0%	i	u	i
Cc1nn(-c2ccccc2)c(N)c1Sc1ccccc1[N+](=O)[O-]	16%	-2%	i	13%	i
COc1ccccc1NCc1nnc2n1CCCCC2	7%	x	i	x	i
